From PubChem BioAssay
PTAP TSG101 blk = blocks PTAP/TSG101 interaction to inhibit HIV-1 budding; Q99816; Fluorescence polarization, FITC-PTAP peptide / Tsg101 binding; Potency, µM (highest dose often 115 µM), for inactives: at the top dose activity change, negative = inhibition, usual class: inhibitors; 340,000 tested, under 10 active; active = well fitted inhibition curve with a large enough effect in the main read-out, with a control signal flat, not every such curve was filed as active; inconclusive = small, poorly fitted or top-dose-only effect, or effect the other way, or a change in a side signal; inactive = no such curve, though single readings can be large or run the other way; note: potency is the fitted concentration of half-maximal effect; % of control where 0% means no effect
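Fluorescence polarization binding of Tsg101 binding domain (10 uM final) to FITC-labeled PTAP peptide (50 nM final) in HEPES pH 7.5 buffer with NaCl, Tween 20, EDTA, TCEP. Compounds added before peptide; binding 20 min at RT.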
KCNH2 3.1 block = blocks the human KCNH2 3.1 channel isoform; U2OS KCNH2 3.1, thallium flux FluxOr; hits give low values; activity change, % (tested at about 1.8 µM); 0.95% of 340,000 active; AID 720553;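 active = maximum activity change below -70%; inconclusive = maximum activity change from -70% to -50%; inactive = maximum activity change above -50%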;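 note: thallium influx rate constant from kinetic fluorescence after stimulation buffer; % is set by controls: 0 for no effect and ±100 for the full control effect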
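U2OS cells transduced with KCNH2 3.1 mutant virus (1.77 x 10^8 /mL, 4 h), plated overnight at 37 C, loaded 45 min with FluxOr dye plus Red40 quencher. Thallium flux rate constant from kinetic reads after stimulation buffer, normalised to controls.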
Glioma ERSR ind = inducers of ER stress response in human glioma cells; 0.02% of 420,000 active; Potency, µM, without a hit: at the highest dose activation, actives largely listed as activators; AID 602332; U87-MG GRP78 promoter luciferase reporter, 16 h; active = well fitted activation curve with a large enough effect; inconclusive = small, poorly fitted or top-dose-only effect; inactive = no such curve, though single readings can be large or run the other way; note: potency is the fitted concentration of half-maximal effect; series mostly up to about 76 µM; % of control where 0% means no effect; nearly all actives have a fitted effect of over 35% in size
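Stably transfected U87-MG glioma cells carrying a GRP78-based luciferase sensor; 16 h compound incubation. Luminescence end-point read 10 min after Bright-Glo addition at room temperature.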
TRPML1 inh = blocks the human TRPML1 channel. Q9GZU1. activity change, negative = inhibition, % (test concentration not listed). TRPML1-inducible cells, Ca2+ dye fluorescence, FDSS; hits give low values; inhibition of EC80 agonist-evoked calcium signal. 0.02% of 390,000 active. AID 624415; in the data active = activity change below about -50%; inconclusive = between about -30% and that limit;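 note: stimulus is agonist 54-4 at its EC80 concentration; % is set by controls: 0 for no effect and ±100 for the full control effect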
Target sequence (Q9GZU1 whole entry, looked up): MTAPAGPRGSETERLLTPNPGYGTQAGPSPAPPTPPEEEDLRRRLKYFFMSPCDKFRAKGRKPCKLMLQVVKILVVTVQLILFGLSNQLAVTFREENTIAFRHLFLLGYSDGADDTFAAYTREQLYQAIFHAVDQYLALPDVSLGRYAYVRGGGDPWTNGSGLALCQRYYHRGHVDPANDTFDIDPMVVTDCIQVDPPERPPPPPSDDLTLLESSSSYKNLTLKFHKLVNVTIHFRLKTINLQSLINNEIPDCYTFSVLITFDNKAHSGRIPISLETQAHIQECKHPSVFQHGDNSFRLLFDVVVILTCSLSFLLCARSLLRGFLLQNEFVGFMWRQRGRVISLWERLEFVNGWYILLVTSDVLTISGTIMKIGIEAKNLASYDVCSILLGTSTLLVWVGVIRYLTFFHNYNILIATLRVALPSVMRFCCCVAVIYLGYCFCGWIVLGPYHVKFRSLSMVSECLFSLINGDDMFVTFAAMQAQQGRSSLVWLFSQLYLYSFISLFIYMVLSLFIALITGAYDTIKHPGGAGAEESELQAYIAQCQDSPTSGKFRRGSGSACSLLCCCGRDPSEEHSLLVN
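Calcium fluorescence in TRPML1-DL cells induced overnight with Tet: a 110 s read after compound pin addition, then a 110 s antagonist read after challenge with 54-4 at 4 uM final (EC80).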
KCNH2 WT inh = KCNH2 (human, wildtype) channel inhibition | U2OS, BacMam KCNH2, thallium flux FluxOr; hits give low values | activity change, % at 1.84 µM | 0.37% of 340,000 active | Q12809;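 active = maximum activity change below -70%; inconclusive = maximum activity change between -70% and -50%; inactive = maximum activity change above -50%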; note: % is set by controls: 0 for no effect and ±100 for the full control effect
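U2OS cells were transduced with wild-type KCNH2 virus (2.03 x 10^8 / mL) for 4 h at room temperature, then cultured overnight at 37 C. Thallium flux was read with FluxOr dye. Rate constants were normalized to DMSO controls.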
TRPML1 agonist = activates the human TRPML1 channel; Q9GZU1; TRPML1-expressing cells, Ca2+ dye fluorescence, FDSS; activation, % (test concentration not listed); 0.12% of 410,000 active; in the data active = activation above about 50%; inconclusive = mostly about 30% to 49%; note: 0% is about no effect
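Calcium fluorescence on an FDSS kinetic reader gave the read-out. Tet-induced TRPML1-DL cells were plated overnight, dye-loaded (Ca8 with quencher, 45-90 min, room temperature, dark), then read 110 s after compound addition, and again 110 s after 4uM final 54-4 (EC80).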
An asterisk follows results filed as active; ! = not confirmed by another sample. Rows were chosen to be rich in hits. Some 1% of all compounds tested hit in one or more screens of this group.

O=C(NCCN1Cc2ccccc2OC(c2ccsc2)C1)c1ccc2[nH]ccc2c1 (stereo not drawn) was read as Glioma ERSR ind -1%.
Screening CC(=O)Nc1ccc(OCC(O)CN2CCN(c3cc(Cl)ccc3C)CC2)cc1 (stereo not drawn) returned PTAP TSG101 blk -2%, KCNH2 3.1 block 11, Glioma ERSR ind -1%, TRPML1 inh -7, KCNH2 WT inh 0 and TRPML1 agonist 1.
`CC(C)NS(=O)(=O)c1ccc(NC(=S)NC(=O)c2ccc(-c3ccccc3)cc2)cc1` gave PTAP TSG101 blk -6%, KCNH2 3.1 block -75*, Glioma ERSR ind -1%, TRPML1 inh 16, KCNH2 WT inh 1 and TRPML1 agonist 3.
For CC(=O)N1CCCC(N2CCN(c3cccc(C(F)(F)F)c3)CC2)C1 (stereo not drawn) the results were PTAP TSG101 blk -4%, KCNH2 3.1 block -4, Glioma ERSR ind 4%, TRPML1 inh 4, KCNH2 WT inh -11 and TRPML1 agonist 1.
NS(=O)(=O)c1ccc(CCNCc2ccccc2OCc2ccc(F)cc2)cc1 was read as PTAP TSG101 blk 0%, KCNH2 3.1 block -76*, Glioma ERSR ind -3%, TRPML1 inh 1, KCNH2 WT inh -33 and TRPML1 agonist -1.
For COc1cc(OC)c(OC)cc1CN1CCCC(C(=O)c2sccc2C)C1 (stereo not drawn) the results were PTAP TSG101 blk -5%, KCNH2 3.1 block -16, Glioma ERSR ind -5%, TRPML1 inh 13, KCNH2 WT inh 61 and TRPML1 agonist 1.
Screening COc1ccc(O)c(CN2CCC3(CC2)c2ccccc2[C@@H](NC(=O)c2cccc(F)c2)[C@@H]3OC)c1 returned Glioma ERSR ind -2%.
Screening Cc1ccc(Cl)cc1NC(=O)Nc1cn(CC(C)C)c(=O)c2ccccc12 returned Glioma ERSR ind -2%, TRPML1 inh 2 and TRPML1 agonist 57*.
Screening CC1(C)Cc2c(cnn2-c2ccc(F)cc2)C(NC(=O)c2ccoc2)C1 (stereo not drawn) returned PTAP TSG101 blk -6%, KCNH2 3.1 block -81*, Glioma ERSR ind -4%, TRPML1 inh -14, KCNH2 WT inh inconclusive and TRPML1 agonist -1.
`COc1cccc(CN(CC(=O)NCC2CCCO2)C(=O)CNS(=O)(=O)c2ccccc2)c1` (stereo not drawn) gave PTAP TSG101 blk -5%, KCNH2 3.1 block -11, Glioma ERSR ind -5%, TRPML1 inh 14, KCNH2 WT inh 5 and TRPML1 agonist 0.
COc1ccccc1Nc1nc(N)nc(CN2CCCCC2)n1 was read as PTAP TSG101 blk -2%, KCNH2 3.1 block 3, Glioma ERSR ind -3%, TRPML1 inh -5, KCNH2 WT inh 23 and TRPML1 agonist -1.
For Cc1ccc(C)c(SCC(=O)NC(=O)Nc2ccc3c(c2)OCCO3)c1 the results were PTAP TSG101 blk 1%, KCNH2 3.1 block 5, Glioma ERSR ind -2%, TRPML1 inh 13, KCNH2 WT inh -79* and TRPML1 agonist -1.
Screening CC(C)C[C@H]1CNC(=S)N1CC1CCN(CCCCc2ccccc2)CC1 returned PTAP TSG101 blk -1%, KCNH2 3.1 block -71*, Glioma ERSR ind -2%, TRPML1 inh 34, KCNH2 WT inh 12 and TRPML1 agonist -1.
`COc1ccc(/C=N/NS(=O)(=O)c2ccccc2)cc1OS(=O)(=O)c1ccccc1` gave PTAP TSG101 blk -3%, KCNH2 3.1 block 9, Glioma ERSR ind -5%, TRPML1 inh 2, KCNH2 WT inh -17 and TRPML1 agonist 0.
`CC(C)c1cc(=O)oc2c3c4c(cc12)CCCN4CCC3` gave PTAP TSG101 blk inconclusive, KCNH2 3.1 block -42, Glioma ERSR ind -5%, TRPML1 inh -12, KCNH2 WT inh -5 and TRPML1 agonist 10.
For Cn1nccc1NC(=O)Nc1ccc(Cl)cc1 the results were PTAP TSG101 blk -2%, KCNH2 3.1 block -86*, Glioma ERSR ind 5%, TRPML1 inh -8, KCNH2 WT inh -9 and TRPML1 agonist 1.
Screening Nc1nc(N)c2c(Oc3ccc(F)cc3)cccc2n1 returned Glioma ERSR ind -1% and TRPML1 agonist inconclusive.
`CCN1CCN(c2nc3sc4c(c3c(=O)n2-c2ccc(OC)cc2)CCCCC4)CC1` gave PTAP TSG101 blk 1%, KCNH2 3.1 block -71*, Glioma ERSR ind -4%, TRPML1 inh 1, KCNH2 WT inh 0 and TRPML1 agonist 0.
`COC(=O)c1cc(CNC(=O)c2ccc3ncccc3c2)cc(NC(=O)c2ccccc2Cl)c1` gave Glioma ERSR ind -2%.
`OC(c1cccnc1)c1ccc2c(c1)CN(Cc1cn(-c3ccccc3)nc1-c1ccccc1)CCO2` (stereo not drawn) gave Glioma ERSR ind -3%.
Screening O=S1(=O)N=C(Nc2ccc(N3CCOCC3)cc2)c2ccccc21 returned PTAP TSG101 blk -14%, KCNH2 3.1 block 2, Glioma ERSR ind 2%, TRPML1 inh 22, KCNH2 WT inh 8 and TRPML1 agonist 0.
`COCCOC(=O)C1=C(C)NC(=S)NC1c1cccs1` (stereo not drawn) gave PTAP TSG101 blk -1%, KCNH2 3.1 block -76*, Glioma ERSR ind -4%, TRPML1 inh 3, KCNH2 WT inh 1 and TRPML1 agonist 0.
For Clc1ccc(-c2ccc(/C=N/Nc3cc(N4CCOCC4)nc(N4CCOCC4)n3)o2)cc1 the results were PTAP TSG101 blk -3%, KCNH2 3.1 block -95*, Glioma ERSR ind 3%, TRPML1 inh 58, KCNH2 WT inh inconclusive and TRPML1 agonist 1.
Screening COc1c(OC(C)=O)ccc(/C=C/c2ccc3cccc(OC)c3n2)c1[N+](=O)[O-] returned PTAP TSG101 blk -3%, KCNH2 3.1 block -8, Glioma ERSR ind -3%, TRPML1 inh -3, KCNH2 WT inh -11 and TRPML1 agonist 1.
`CC1Cc2cc(S(=O)(=O)NCCC(=O)NCc3ccc(F)cc3)ccc2N1C(=O)C1CC1` (stereo not drawn) gave PTAP TSG101 blk 2%, KCNH2 3.1 block 22, Glioma ERSR ind -5%, TRPML1 inh 24, KCNH2 WT inh -87* and TRPML1 agonist 0.
Screening CC1CCC(C(C)C)C(OC(=O)Cn2c(-c3ccc(Br)cc3)[n+](C)c3ccccc32)C1 (stereo not drawn) returned PTAP TSG101 blk -2%, KCNH2 3.1 block inconclusive, Glioma ERSR ind -4%, TRPML1 inh 45, KCNH2 WT inh -104*! and TRPML1 agonist 4.
Screening CN1CCN(C2Cc3cc(F)ccc3Sc3ccc(Cl)cc32)CC1 (stereo not drawn) returned PTAP TSG101 blk 2%, KCNH2 3.1 block -78*, Glioma ERSR ind -7%, TRPML1 inh 46, KCNH2 WT inh -8 and TRPML1 agonist 0.
Screening CCc1nc2cc(C(=O)N(C)CC3CCCN(C)C3)cc(NC(=O)c3ccccc3OC)c2n1C (stereo not drawn) returned Glioma ERSR ind -5%.
`N#C/C(=C\c1ccco1)C(=O)NCc1ccccc1` gave PTAP TSG101 blk 2%, KCNH2 3.1 block 7, Glioma ERSR ind 4%, TRPML1 inh 7 and TRPML1 agonist -1.
